# Source: ChEMBL document CHEMBL3988442, “University of Dundee, Small-Polar-MMV Screening Library” (2021)
# For some assays here: Entries with a potency or affinity are not part of this list.
# How the values were obtained:
# Set-up in all cases: scale not given: direction of the effect not stated beside the values
# [1] = target: Protein translocase subunit SecA (Escherichia coli (strain K12)) (UniProt P10408); assay: Assay to Identify E. coli SecA ATPase Inhibitors; assay type: functional; conditions: 30 µM
# [2] = target: T1, Ubiquitin-activating enzyme e1, putative (Leishmania donovani (strain BPK282A1)) (UniProt E9BSI1); assay: Leishmania donovani Ubiquitin Activating Enzyme (LdE1); assay type: functional; conditions: 30 µM
# T1 sequence (whole entry): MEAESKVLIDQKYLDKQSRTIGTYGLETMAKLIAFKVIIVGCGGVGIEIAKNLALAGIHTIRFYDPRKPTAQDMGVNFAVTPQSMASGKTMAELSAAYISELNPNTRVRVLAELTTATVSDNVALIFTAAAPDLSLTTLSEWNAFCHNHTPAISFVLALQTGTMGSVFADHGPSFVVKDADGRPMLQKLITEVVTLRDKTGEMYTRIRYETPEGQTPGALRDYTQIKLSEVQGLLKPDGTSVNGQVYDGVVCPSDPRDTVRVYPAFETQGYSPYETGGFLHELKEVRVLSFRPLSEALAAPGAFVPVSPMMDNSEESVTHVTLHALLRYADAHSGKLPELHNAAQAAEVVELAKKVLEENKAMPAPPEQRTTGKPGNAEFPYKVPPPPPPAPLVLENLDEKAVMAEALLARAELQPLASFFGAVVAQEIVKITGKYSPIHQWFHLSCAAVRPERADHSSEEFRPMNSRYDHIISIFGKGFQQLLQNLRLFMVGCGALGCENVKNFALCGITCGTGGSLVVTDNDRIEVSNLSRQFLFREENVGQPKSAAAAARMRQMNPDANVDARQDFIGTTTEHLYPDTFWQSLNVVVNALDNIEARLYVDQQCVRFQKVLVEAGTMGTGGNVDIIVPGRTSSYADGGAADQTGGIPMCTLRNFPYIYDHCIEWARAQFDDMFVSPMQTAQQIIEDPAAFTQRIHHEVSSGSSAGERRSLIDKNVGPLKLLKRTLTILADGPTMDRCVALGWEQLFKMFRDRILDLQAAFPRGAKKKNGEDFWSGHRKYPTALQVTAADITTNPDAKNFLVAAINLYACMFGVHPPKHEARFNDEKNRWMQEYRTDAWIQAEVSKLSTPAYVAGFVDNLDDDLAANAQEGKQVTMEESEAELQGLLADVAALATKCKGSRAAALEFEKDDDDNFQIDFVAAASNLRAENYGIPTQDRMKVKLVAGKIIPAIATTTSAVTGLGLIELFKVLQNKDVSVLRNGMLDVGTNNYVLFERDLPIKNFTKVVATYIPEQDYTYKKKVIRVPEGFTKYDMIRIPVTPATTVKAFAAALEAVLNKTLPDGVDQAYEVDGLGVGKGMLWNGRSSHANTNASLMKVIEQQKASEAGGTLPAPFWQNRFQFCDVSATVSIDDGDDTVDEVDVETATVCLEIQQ
# [3] = target: AMP-activated protein kinase, AMPK (Homo sapiens) (UniProt P54646+O43741+P54619+Q9UGJ0+Q9Y478+Q13131+Q9UGI9); assay: AMP-dependent Kinase enzyme assay. An in vitro enzyme assay that detects ADP turnover that is directly proportional to AMPK activity. This uses naive AMPK that is activated during the assay with MK-8722; assay type: functional; conditions: 30 µM
# [4] = target: Sialic acid-binding Ig-like lectin 9 (Homo sapiens) (UniProt Q9Y336); assay: Hs-Siglec9 ALPHAscreen SOP 20170721; conditions: 10 µM
# Trypanosoma cruzi = assay: Trypanosoma cruzi phosphomannomutase and mannose-1-phosphate guanylyltransferase assay; assay type: functional; conditions: 10 µM
# [5] = target: T2, Arginase-2, mitochondrial (Homo sapiens) (UniProt P78540); assay: in vitro enzyme assay to detect the production of urea directly proportional to the activity of Arginase II; assay type: functional; conditions: 33.3 µM; note: in the data most compounds retested in dose-response had high values
# T2 sequence (whole entry): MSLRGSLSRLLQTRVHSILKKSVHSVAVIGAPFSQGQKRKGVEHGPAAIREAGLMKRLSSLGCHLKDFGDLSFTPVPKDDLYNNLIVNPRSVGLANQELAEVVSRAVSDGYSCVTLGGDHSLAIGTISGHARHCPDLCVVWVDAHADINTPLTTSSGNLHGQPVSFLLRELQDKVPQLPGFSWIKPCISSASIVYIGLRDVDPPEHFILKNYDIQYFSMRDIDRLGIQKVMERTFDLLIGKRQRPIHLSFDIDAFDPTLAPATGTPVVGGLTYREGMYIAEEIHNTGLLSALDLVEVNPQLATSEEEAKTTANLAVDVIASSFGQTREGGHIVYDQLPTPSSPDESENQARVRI
# [6] = target: T3, Proteasome subunit beta (Trypanosoma cruzi) (UniProt O96673); assay: Trypanosoma cruzi proteasome chymotrypsin-like activity (TcProtChymo) assay.; note: in the data most compounds retested in dose-response had high values; assay type: functional; conditions: 9.37 µM
# T3 sequence (whole entry): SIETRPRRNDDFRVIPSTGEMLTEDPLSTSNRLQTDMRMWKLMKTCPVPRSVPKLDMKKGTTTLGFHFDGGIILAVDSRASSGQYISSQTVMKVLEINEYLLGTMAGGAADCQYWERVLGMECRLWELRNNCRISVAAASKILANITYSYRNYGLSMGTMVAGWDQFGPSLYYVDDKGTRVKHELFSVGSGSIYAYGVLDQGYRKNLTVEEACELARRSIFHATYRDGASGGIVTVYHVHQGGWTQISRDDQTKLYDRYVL
# Homo sapiens = organism: Homo sapiens; assay: To identify inhibition of the IFN signalling (Jak-Stat) pathway via expression of an eGFP reporter gene under the control of an IFN-stimulated response element (ISRE) containing MxA promoter.; assay type: functional; conditions: 30 µM
# [7] = target: T4, Tyrosyl-tRNA synthetase, putative (Trypanosoma cruzi (strain CL Brener)) (UniProt Q4DSP6); assay: Trypanosoma cruzi tyrosyl tRNA synthetase (TcYRS) _High Tyrosine SOP; assay type: functional; conditions: 30 µM; note: in the data most compounds retested in dose-response had high values
# T4 sequence (whole entry): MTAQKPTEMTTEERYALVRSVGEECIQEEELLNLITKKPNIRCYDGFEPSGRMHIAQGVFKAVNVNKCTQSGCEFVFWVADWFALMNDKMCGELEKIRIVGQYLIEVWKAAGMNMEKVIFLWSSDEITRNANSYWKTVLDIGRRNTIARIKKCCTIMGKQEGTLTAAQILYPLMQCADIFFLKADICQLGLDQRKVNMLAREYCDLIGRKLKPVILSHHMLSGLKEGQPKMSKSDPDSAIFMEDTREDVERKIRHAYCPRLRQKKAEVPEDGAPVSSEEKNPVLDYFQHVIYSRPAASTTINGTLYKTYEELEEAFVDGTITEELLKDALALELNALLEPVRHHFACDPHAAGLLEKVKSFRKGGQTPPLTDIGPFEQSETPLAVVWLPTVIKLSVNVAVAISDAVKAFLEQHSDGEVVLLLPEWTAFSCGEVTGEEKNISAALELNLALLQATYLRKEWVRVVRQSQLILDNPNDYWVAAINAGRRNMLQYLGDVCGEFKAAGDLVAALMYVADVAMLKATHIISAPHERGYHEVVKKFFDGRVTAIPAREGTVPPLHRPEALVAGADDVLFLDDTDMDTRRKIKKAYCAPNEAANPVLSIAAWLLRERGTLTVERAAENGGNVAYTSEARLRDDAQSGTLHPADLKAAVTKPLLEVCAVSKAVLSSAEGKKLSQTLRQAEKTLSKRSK
# [8] = target: T4, Tyrosyl-tRNA synthetase, putative (Trypanosoma cruzi (strain CL Brener)); assay: Trypanosoma cruzi tyrosyl tRNA synthetase (TcYRS) SOP; assay type: functional; conditions: 30 µM
# [9] = target: Chromo domain-containing protein 1 (Saccharomyces cerevisiae (strain ATCC 204508 / S288c) (Baker's yeast)) (UniProt P32657); assay: ScCHD-1 Enzyme Inhibition Assay; assay type: functional; conditions: 30 µM; note: in the data most compounds retested in dose-response had high values
# Chromo domain-containing protein 1 (Saccharomyces cerevisiae (strain ATCC 204508 / S288c) (Baker's yeast)), sequence (P32657 whole entry, the tested form may be a part): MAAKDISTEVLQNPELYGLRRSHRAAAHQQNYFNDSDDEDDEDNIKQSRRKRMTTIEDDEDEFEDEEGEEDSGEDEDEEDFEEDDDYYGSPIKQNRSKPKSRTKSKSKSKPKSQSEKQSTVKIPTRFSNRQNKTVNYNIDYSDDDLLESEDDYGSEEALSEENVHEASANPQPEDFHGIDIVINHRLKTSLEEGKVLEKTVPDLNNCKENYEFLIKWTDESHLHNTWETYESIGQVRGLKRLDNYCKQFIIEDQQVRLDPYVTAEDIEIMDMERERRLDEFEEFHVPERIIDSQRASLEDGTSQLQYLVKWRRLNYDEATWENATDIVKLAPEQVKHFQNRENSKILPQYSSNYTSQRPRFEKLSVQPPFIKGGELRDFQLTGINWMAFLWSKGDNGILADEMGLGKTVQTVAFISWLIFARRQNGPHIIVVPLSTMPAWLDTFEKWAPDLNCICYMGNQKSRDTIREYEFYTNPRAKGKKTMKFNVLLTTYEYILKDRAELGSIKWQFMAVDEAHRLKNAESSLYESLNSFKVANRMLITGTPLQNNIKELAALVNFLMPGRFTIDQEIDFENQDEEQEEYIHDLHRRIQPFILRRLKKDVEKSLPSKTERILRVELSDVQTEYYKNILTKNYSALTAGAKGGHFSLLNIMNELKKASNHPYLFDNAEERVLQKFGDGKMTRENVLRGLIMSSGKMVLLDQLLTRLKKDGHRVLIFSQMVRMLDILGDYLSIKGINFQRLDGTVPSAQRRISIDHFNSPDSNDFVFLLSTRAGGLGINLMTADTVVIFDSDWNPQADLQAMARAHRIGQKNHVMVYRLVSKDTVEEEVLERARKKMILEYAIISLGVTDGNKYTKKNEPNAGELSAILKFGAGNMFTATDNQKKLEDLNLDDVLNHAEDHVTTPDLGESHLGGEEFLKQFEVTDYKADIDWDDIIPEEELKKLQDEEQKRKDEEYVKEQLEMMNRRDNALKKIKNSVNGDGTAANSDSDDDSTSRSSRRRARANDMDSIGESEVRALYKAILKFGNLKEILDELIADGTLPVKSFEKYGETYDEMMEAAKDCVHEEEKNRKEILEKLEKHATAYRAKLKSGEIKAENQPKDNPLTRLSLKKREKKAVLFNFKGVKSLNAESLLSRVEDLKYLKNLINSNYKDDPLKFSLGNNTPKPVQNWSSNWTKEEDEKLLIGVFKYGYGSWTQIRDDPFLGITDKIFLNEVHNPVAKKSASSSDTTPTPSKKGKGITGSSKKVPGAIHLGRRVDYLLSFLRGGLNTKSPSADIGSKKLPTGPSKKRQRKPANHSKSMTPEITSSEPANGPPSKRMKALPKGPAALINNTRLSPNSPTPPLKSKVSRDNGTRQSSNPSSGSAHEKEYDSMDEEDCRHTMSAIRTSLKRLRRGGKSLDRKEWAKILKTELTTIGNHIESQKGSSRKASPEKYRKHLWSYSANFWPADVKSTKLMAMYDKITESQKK
# Protein translocase subunit SecA (Escherichia coli (strain K12)), sequence (P10408 whole entry): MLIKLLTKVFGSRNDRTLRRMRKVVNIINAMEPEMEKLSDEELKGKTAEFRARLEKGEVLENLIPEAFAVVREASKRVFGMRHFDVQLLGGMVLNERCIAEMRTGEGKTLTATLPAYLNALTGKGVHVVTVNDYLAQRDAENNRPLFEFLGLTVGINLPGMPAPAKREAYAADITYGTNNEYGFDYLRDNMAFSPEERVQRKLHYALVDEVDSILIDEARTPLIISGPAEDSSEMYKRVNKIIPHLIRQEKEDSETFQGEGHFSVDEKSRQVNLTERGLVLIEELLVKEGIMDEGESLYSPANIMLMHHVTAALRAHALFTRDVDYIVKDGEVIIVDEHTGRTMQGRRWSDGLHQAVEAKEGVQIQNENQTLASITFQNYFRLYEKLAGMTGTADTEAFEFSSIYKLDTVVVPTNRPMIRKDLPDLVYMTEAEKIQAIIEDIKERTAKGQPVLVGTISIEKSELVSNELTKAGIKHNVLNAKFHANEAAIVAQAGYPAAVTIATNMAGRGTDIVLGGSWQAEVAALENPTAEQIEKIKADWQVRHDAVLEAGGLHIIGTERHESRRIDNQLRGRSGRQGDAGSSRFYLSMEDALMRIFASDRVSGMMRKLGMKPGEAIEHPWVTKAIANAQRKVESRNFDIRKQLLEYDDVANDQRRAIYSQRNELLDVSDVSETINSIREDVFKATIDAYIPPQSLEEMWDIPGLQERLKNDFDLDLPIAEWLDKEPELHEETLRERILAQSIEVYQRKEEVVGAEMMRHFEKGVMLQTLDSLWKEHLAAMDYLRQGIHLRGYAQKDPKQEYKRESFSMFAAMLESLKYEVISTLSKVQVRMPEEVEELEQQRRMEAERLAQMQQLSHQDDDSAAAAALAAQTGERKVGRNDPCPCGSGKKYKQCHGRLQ
# Sialic acid-binding Ig-like lectin 9 (Homo sapiens), sequence (Q9Y336 whole entry): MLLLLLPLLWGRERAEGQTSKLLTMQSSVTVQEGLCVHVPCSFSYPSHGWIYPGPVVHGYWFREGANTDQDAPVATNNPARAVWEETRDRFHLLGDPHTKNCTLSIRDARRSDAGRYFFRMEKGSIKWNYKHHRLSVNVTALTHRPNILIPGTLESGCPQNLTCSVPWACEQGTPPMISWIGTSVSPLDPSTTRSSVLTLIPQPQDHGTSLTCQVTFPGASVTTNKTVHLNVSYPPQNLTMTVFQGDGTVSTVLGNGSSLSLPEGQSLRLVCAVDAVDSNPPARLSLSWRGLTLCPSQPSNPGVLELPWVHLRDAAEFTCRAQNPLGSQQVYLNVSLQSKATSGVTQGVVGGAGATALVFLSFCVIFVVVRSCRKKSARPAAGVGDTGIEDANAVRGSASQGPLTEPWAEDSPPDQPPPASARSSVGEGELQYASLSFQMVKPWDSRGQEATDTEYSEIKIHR
SMILES,Percent Effect [1] [%],Percent Effect [2] [%],Percent Effect [3] [%],Percent Effect [4] [%],Percent Effect (Trypanosoma cruzi) [%],Percent Effect [5] [%],Percent Effect [6] [%],Percent Effect (Homo sapiens) [%],Percent Effect [7] [%],Percent Effect [8] [%],Percent Effect [9] [%]
CC(C)S(=O)(=O)c1nnc(CCNC(=O)OC(C)(C)C)o1,-7.35,4,2.34,-6.84,-5.3,-9.33,14.1,17.5,3.17,2.56,-8.11
OC(COc1ccccc1)CN1CCC(c2ccn[nH]2)CC1 (stereo unspecified),-2.35,15.2,-5.68,0.333,-4.82,3.04,2.05,-21.8,2.46,13.9,-2.28
Cn1cc(CN2CCc3nc(-c4ccccn4)nc(O)c3C2)cn1,-7.26,2.67,-8.66,8.08,6.69,-3.96,-0.617,-0.651,10.6,29.5,-10.9
COc1ccc(OC)c(NC(=O)N2CCCC2c2ccco2)c1 (stereo unspecified),-1.78,5.2,7.39,-2.94,-0.888,1.94,7.83,13.8,-1.06,3.85,-8.44
CCS(=O)(=O)N1CCc2ccc(NC(=O)Nc3ccc(F)cc3F)cc21,-3.73,7.79,2.67,-0.508,8.58,-3.23,23,-1.71,-2.12,6.41,-9.26
CC(C)Oc1cccc(CNC(=O)NC(C)(C(=O)O)c2ccco2)c1 (stereo unspecified),-2.82,13.2,-1.29,13.7,3.08,-1.08,-2.79,-7.9,9.36,18.5,-0.593
CCOC(=O)CNC(=O)N1CCN(c2ncccn2)CC1,-2.75,7.79,-0.383,6.61,4.03,-13.8,9.65,14.3,5.38,13.6,-4.38
CS(=O)(=O)N1CCCN(C(=O)c2ccc(Cn3ccccc3=O)o2)CC1,0.345,10.8,-1.54,-9.12,-8.45,2.77,5.03,12.3,6.93,15.8,-7.1
COC(=O)c1cccc(C(=O)N2CCN(c3ccccc3F)CC2)n1,-5.05,20.8,-7.33,-10.6,7.59,1.94,13.9,15.5,5.29,16.7,-10.4
CCC(O)CNC(=O)c1coc(COc2ccc3sc(C)nc3c2)n1 (stereo unspecified),-6.39,-2.74,-4.19,-4.04,-0.392,-2.73,0.71,50,-1.07,0,2.81
CS(=O)(=O)NC[C@H]1OC[C@@H]2CCN(Cc3ccc(F)cc3)C[C@@H]21,0.854,13.3,2.13,-0.611,-1.74,-27.8,7.35,13.4,3.12,15,-6.75
c1ccc(Cn2cc(CNCC3CCCN3c3cccnn3)cn2)cc1 (stereo unspecified),-3.01,7.89,-1.98,-4.74,1.96,-7.55,15.5,1.15,15.3,28.4,-4.79
COc1ccnc(N2CCN(C(=O)c3csc(C(C)C)n3)CC2)n1,-7.52,10.8,-3.77,29.4,9.68,5.21,7.3,13,4.3,11.1,-11.3
O=C(Cc1ccc2c(c1)CCO2)N1CCN(c2cnccn2)CC1,-4.64,-7.89,2.2,-0.444,9.59,-1.53,0.167,5.16,3.43,7.32,-12.2
COC(=O)CNC(=O)CSCc1nc(O)c2cc(C(C)C)sc2n1,0.0478,-6.67,10.7,2.72,-2.95,-9.68,7.58,-3.98,-3.17,5.13,-1.35
Cc1cc(C)n(CCC(=O)N2CCC(c3nc(C(C)C)no3)CC2)n1,-2.78,20.8,4.41,11.6,5.8,-40,16.5,-3.55,6.45,18.5,-7.45
